# Biological target: PUM1 PUF domain R8-TWK (Homo sapiens, UniProt Q14671 828-1176, N1122T;Y1123W;Q1126K)
# Experiment: yeast three-hybrid, YBZ-1, SC-Leu-His + 0.5 mM 3-AT, 4 days
# Conditions: tags: N-Gal4 AD-HA kept; label: inside an RPR1-promoter hybrid RNA with tandem MS2 sites; ssRNA
# Method in brief: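 Pumilio-1 PUF domain libraries, randomized at the three base-contacting residues of each repeat, were co-expressed with matching RNA elements from a centromeric plasmid in strain YBZ-1, which carries a LexA–MS2 coat fusion and a HIS3 reporter. Transformants grew for four days on SC-Leu (input) or on SC-Leu-His + 0.5 mM 3-AT (selection), and the repeat regions were PCR-amplified and Illumina-sequenced. The interaction score is the log change in variant frequency from input to selection. That logarithm is base 2, with a pseudocount of 1 where a variant was absent.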
# PUM1 PUF domain R8-TWK, sequence (Q14671 828-1176 N1122T/Y1123W/Q1126K): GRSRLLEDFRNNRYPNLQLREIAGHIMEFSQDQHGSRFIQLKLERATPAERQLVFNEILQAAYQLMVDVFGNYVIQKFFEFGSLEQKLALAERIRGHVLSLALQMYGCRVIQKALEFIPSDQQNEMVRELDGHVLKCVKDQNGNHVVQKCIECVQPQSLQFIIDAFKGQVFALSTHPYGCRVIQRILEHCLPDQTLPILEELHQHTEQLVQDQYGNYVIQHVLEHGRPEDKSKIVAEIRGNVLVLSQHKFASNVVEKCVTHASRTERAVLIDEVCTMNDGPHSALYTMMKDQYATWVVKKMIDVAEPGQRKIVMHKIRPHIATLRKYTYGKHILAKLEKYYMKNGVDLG
row,Sequence,binding signal
1,GGCUAGAACUAGUGGAUCCCCCGGCGCCCGGCGGCUCGAGCCCGGGUAAGGGUAAAUAGUCUGCAUGCCGCCGGGCGCCAUGCCUGCAGGUCGACUCUAGAAAACAUG,3.33 log2 enrichment (interaction score)
2,GGCUAGAACUAGUGGAUCCCCCGGCGCCCGGCGGCUCGAGCCCGGGUAAGUGUAAAUAGUCUGCAUGCCGCCGGGCGCCAUGCCUGCAGGUCGACUCUAGAAAACAUG,5.8 log2 enrichment (interaction score)
3,GGCUAGAACUAGUGGAUCCCCCGGCGCCCGGCGGCUCGAGCCCGGGUAAGCGUAAAUAGUCUGCAUGCCGCCGGGCGCCAUGCCUGCAGGUCGACUCUAGAAAACAUG,2.23 log2 enrichment (interaction score)

# Reference: PMC8384837, “Expanding the binding specificity for RNA recognition by a PUF domain”
